The supplement of paper PMC7411054
Structures can show the parent of a compound that is named as a salt.

Tests used:
Conditions in all cases: treatment time: 24 h
[1] = system: HepG2-ACTB-RAB5A; experiment: lowest phenotypically active concentration; higher = less potent
How it was run: (§1)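 Two criteria together defined phenotypic activity: deviation and reproducibility. Deviation meant ≥3 of 4 wells beyond the 95th percentile of Euclidean distances in solvent control wells, and reproducibility meant a median replicate Pearson correlation above the 95th percentile of non-replicates. Wells had been treated for 24 h at 0.3, 1, 3 or 9 µM in fifteen gene-edited A549, HepG2 and WPMY1 reporter lines before live imaging.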

[2] = system: HepG2-CANX-COX4; experiment: as above
How it was run: as §1

[3] = system: HepG2-GM130-SQSTM1; experiment: as above
How it was run: as §1

[4] = system: HepG2-TUBA1B-RELA; experiment: as above
How it was run: as §1

[5] = system: WPMY1-ACTB-RAB5A; experiment: as above
How it was run: as §1

[6] = system: WPMY1-CANX-COX4; experiment: as above
How it was run: as §1

[7] = system: WPMY1-GM130-SQSTM1; experiment: as above
How it was run: as §1

[8] = system: WPMY1-TP53BP1-CLTA; experiment: as above
How it was run: as §1

[9] = system: WPMY1-TUBA1B-RELA; experiment: as above
How it was run: as §1

[10] = system: WPMY1-ACTB-RAB5A; experiment: phenotypically active (imaging signature differs from DMSO and reproducible) at any of 0.3-9 uM (binary (1 = active, 0 = inactive)); higher = active
How it was run: as §1

Row | Structure (SMILES) | lowest phenotypically active concentration [1] [µM] | lowest phenotypically active concentration [2] [µM] | lowest phenotypically active concentration [3] [µM] | lowest phenotypically active concentration [4] [µM] | lowest phenotypically active concentration [5] [µM] | lowest phenotypically active concentration [6] [µM] | lowest phenotypically active concentration [7] [µM] | lowest phenotypically active concentration [8] [µM] | lowest phenotypically active concentration [9] [µM] | phenotypically active [10]
1 | CC[C@@H](N)CNc1ccnc(-c2cc(-c3cnn(C)c3)ccc2O)n1 | 1 | 1 | 1 | 1 | 3 | 1 | 1 | 1 | 1 | 1 (active)
2 | CC(=O)NCC(=O)N1[C@@H]2CC[C@H]1c1ccc(Nc3ncc(C(F)(F)F)c(NC4CCC4)n3)cc12 | ≤ 0.3 | ≤ 0.3 | ≤ 0.3 | ≤ 0.3 | ≤ 0.3 | ≤ 0.3 | ≤ 0.3 | ≤ 0.3 | ≤ 0.3 | 1 (active)
3 | C[C@@H]1COCCN1c1cc(C2(S(C)(=O)=O)CC2)nc(-c2cccc3[nH]ccc23)n1 | ≤ 0.3 | 1 | 1 | 1 | ≤ 0.3 | ≤ 0.3 | 1 | 1 | 3 | 1 (active)
4 | COc1ccc(N2C(=O)CSC2c2cccc(Br)c2)c(OC)c1 (stereo not given) | 9 | 3 | 9 | 9 | 3 | 3 | 3 | 3 | 3 | 1 (active)
5 | COc1cc(C)c(Sc2cnc(NC(=O)c3ccc(CNC(C)C(C)(C)C)cc3)s2)cc1C(=O)N1CCN(C(C)=O)CC1 (stereo not given) | 3 | 3 | 3 | 3 | 3 | 3 | 3 | 3 | 3 | 1 (active)
6 | Nc1ccc(-c2ccc3ncc4ccc(=O)n(-c5cccc(C(F)(F)F)c5)c4c3c2)cn1 [Torin 2] | ≤ 0.3 | ≤ 0.3 | ≤ 0.3 | ≤ 0.3 | ≤ 0.3 | ≤ 0.3 | ≤ 0.3 | ≤ 0.3 | ≤ 0.3 | 1 (active)
7 | COc1cc(N2CCOCC2)ccc1Nc1ncc(Cl)c(Nc2ccccc2NS(C)(=O)=O)n1 | 3 | 3 | 3 | 3 | 9 | 9 | 9 | 9 | 3 | 1 (active)
8 | Clc1ccc(C2(c3ccc(-c4cn[nH]c4)cc3)CCNCC2)cc1 | ≤ 0.3 | ≤ 0.3 | ≤ 0.3 | ≤ 0.3 | ≤ 0.3 | ≤ 0.3 | ≤ 0.3 | 1 | ≤ 0.3 | 1 (active)
9 | CC(C)NCCCn1c(Sc2cc3c(cc2I)OCO3)nc2c(N)ncnc21 | ≤ 0.3 | ≤ 0.3 | ≤ 0.3 | ≤ 0.3 | ≤ 0.3 | ≤ 0.3 | ≤ 0.3 | ≤ 0.3 | ≤ 0.3 | 1 (active)
10 | COc1cc2nc(-c3cc(F)ccc3O)nc(N[C@@H]3CNC[C@H]3C(C)(C)O)c2cc1OC | 1 | 1 | 1 | 1 | 1 | 1 | 1 | 1 | 1 | 1 (active)
11 | CNC1CCC2(C)C(=CCC3C2CCC24CN(C)C(C)C2CCC34)C1 (stereo not given) [Isoconessimine] | 1 | 9 | 1 | 1 | 1 | 3 | 3 | 3 | 3 | 1 (active)
12 | CC(=O)NC1=NN(C(C)=O)C(C)(c2ccccc2)S1 (stereo not given) | 9 | 3 | 9 | 3 | 3 | 9 | 3 | 3 | 3 | 1 (active)
13 | COc1ccc2cc1Oc1ccc(cc1)C[C@H]1c3cc(c(OC)cc3CCN1C)Oc1c(OC)c(OC)cc3c1[C@H](C2)N(C)CC3 [Tetrandrine] | 1 | 3 | ≤ 0.3 | ≤ 0.3 | 1 | 1 | ≤ 0.3 | 3 | 1 | 1 (active)
14 | Cc1noc(C)c1-c1cc(O)cc(C(O)c2ccccc2)c1 (stereo not given) | 3 | 3 | 3 | 3 | 3 | 3 | 1 | 3 | 3 | 1 (active)
15 | CS(=O)(=O)c1cccc(CNc2nc(Nc3ccc4c(c3)CCC(=O)N4)ncc2C(F)(F)F)c1 | 1 | 1 | 3 | 1 | 1 | 3 | 3 | 1 | 3 | 1 (active)
16 | O=C(NC(NC(=S)Nc1ccc(F)c([N+](=O)[O-])c1)C(Cl)(Cl)Cl)C(c1ccccc1)c1ccccc1 (stereo not given) | 9 | 9 | 9 | 9 | 9 | 9 | 9 | 9 | 9 | 1 (active)
17 | Cc1ccc2nc(NCCN)c3ncc(C)n3c2c1 | 3 | 3 | 3 | 3 | 3 | 3 | 3 | 3 | 3 | 1 (active)
18 | Cc1ccc([N+](=O)[O-])cc1S(=O)(=O)N(C)/N=C/c1cnc2ccc(Br)cn12 | ≤ 0.3 | ≤ 0.3 | ≤ 0.3 | ≤ 0.3 | ≤ 0.3 | ≤ 0.3 | ≤ 0.3 | ≤ 0.3 | ≤ 0.3 | 1 (active)
19 | Cc1cnc(NC(=O)Nc2cc(Br)c(C)cc2OC[C@@H]2CNCCO2)cn1 | 3 | 9 | 1 | 1 | ≤ 0.3 | 1 | 3 | 1 | 1 | 1 (active)

Row | Structure (SMILES) | lowest phenotypically active concentration [1] [µM] | lowest phenotypically active concentration [2] [µM] | lowest phenotypically active concentration [3] [µM] | lowest phenotypically active concentration [4] [µM] | lowest phenotypically active concentration [5] [µM] | lowest phenotypically active concentration [6] [µM] | lowest phenotypically active concentration [7] [µM] | lowest phenotypically active concentration [8] [µM] | lowest phenotypically active concentration [9] [µM] | phenotypically active [10]
20 | CCC1(O)CC2CN(CCc3c([nH]c4ccccc34)C(C(=O)OC)(c3cc4c(cc3OC)N(C)C3C(O)(C(=O)OC)C(OC(C)=O)C5(CC)C=CCN6CCC43C65)C2)C1 (stereo not given) [Vinblastine sulfate] | ≤ 0.3 | ≤ 0.3 | ≤ 0.3 | ≤ 0.3 | ≤ 0.3 | ≤ 0.3 | ≤ 0.3 | ≤ 0.3 | ≤ 0.3 | 1 (active)
21 | Clc1ccc(N/N=C(\c2ccccc2)c2ccccn2)nc1 | ≤ 0.3 | ≤ 0.3 | 1 | ≤ 0.3 | 1 | 1 | 1 | 1 | 1 | 1 (active)
22 | Nc1nc(Cl)nc2c1ncn2[C@@H]1O[C@H](CO)[C@@H](O)[C@@H]1F [clofarabine] | ≤ 0.3 | ≤ 0.3 | ≤ 0.3 | ≤ 0.3 | ≤ 0.3 | 9 | 3 | ≤ 0.3 | ≤ 0.3 | 1 (active)
23 | COc1cc2c(cc1-c1c(C)noc1C)ncc1[nH]c(=O)n([C@H](C)c3ccccn3)c12 [I-BET 151 dihydrochloride] | 1 | 3 | 3 | 3 | 3 | 3 | 3 | 3 | 3 | 1 (active)
24 | Nc1ncnc2c1c(-c1cnc3[nH]ccc3c1)nn2C1CCCC1 | 1 | ≤ 0.3 | ≤ 0.3 | ≤ 0.3 | 1 | 1 | 1 | ≤ 0.3 | 1 | 1 (active)
25 | CN(C)CC(=O)N1CCC[C@@H](n2nc(-c3ccc(Oc4ccccc4)cc3)c3c(N)ncnc32)C1 | 1 | 3 | 3 | 1 | 3 | 9 | 3 | 3 | 3 | 1 (active)
26 | O=C1Nc2ccc(F)cc2C1=C1Nc2ccccc2C1=NO [5'-Fluoroindirubinoxime] | ≤ 0.3 | ≤ 0.3 | 1 | 1 | 1 | ≤ 0.3 | 1 | ≤ 0.3 | 1 | 1 (active)
27 | COc1ccc2[nH]c(C(=O)c3ccccc3)cc2c1 | ≤ 0.3 | ≤ 0.3 | ≤ 0.3 | ≤ 0.3 | ≤ 0.3 | 3 | ≤ 0.3 | ≤ 0.3 | ≤ 0.3 | 1 (active)
28 | Cc1ccc(/C(=C/CN2CCCC2)c2cccc(/C=C/C(=O)O)n2)cc1 [acrivastine] | 3 | 9 | 3 | 1 | 1 | 1 | 1 | 9 | 1 | 1 (active)
29 | Cc1ccc(-n2nc(C(C)(C)C)cc2NC(=O)Nc2ccc(OCCN3CCOCC3)c3ccccc23)cc1 | 1 | 3 | 3 | ≤ 0.3 | 3 | 1 | 1 | 9 | 1 | 1 (active)
30 | CCC(=O)N1CCN(c2ccc(-n3c(=O)ccc4cnc5ccc(-c6cnc7ccccc7c6)cc5c43)cc2C(F)(F)F)CC1 [Torin 1] | ≤ 0.3 | ≤ 0.3 | ≤ 0.3 | ≤ 0.3 | ≤ 0.3 | ≤ 0.3 | ≤ 0.3 | ≤ 0.3 | ≤ 0.3 | 1 (active)
31 | COc1c(Nc2cc(C)[nH]n2)nc(Sc2ccc(S(=O)(=O)Cc3cccc([N+](=O)[O-])c3F)cc2F)nc1N1CCOCC1 [Centrinone] | 9 | 3 | 1 | 3 | 1 | 3 | 3 | 3 | 3 | 1 (active)
32 | O=C(Cc1ccc(-c2ccc(OCCN3CCOCC3)cc2)cn1)NCc1ccccc1 | ≤ 0.3 | ≤ 0.3 | ≤ 0.3 | ≤ 0.3 | ≤ 0.3 | ≤ 0.3 | ≤ 0.3 | ≤ 0.3 | ≤ 0.3 | 1 (active)
33 | O=C(CCCCCN1C(=O)c2cccc3cccc(c23)C1=O)NO [Scriptaid] | ≤ 0.3 | 1 | ≤ 0.3 | ≤ 0.3 | 1 | 1 | 1 | 1 | 1 | 1 (active)
34 | Nc1ccn([C@@H]2O[C@H](CO)[C@@H](O)[C@@H]2O)c(=O)n1 [cytarabine] | ≤ 0.3 | ≤ 0.3 | ≤ 0.3 | ≤ 0.3 | ≤ 0.3 | 1 | 1 | ≤ 0.3 | ≤ 0.3 | 1 (active)
35 | CN(C)C1CCN(C(=O)c2ccc(NC(=O)Nc3ccc(-c4nc(N5CCOCC5)nc(N5CCOCC5)n4)cc3)cc2)CC1 | ≤ 0.3 | ≤ 0.3 | ≤ 0.3 | ≤ 0.3 | ≤ 0.3 | ≤ 0.3 | ≤ 0.3 | ≤ 0.3 | ≤ 0.3 | 1 (active)
36 | Cc1cc(Nc2cc(C)c(C#N)c(NC(C)CCCC(C)(C)O)n2)n[nH]1 (stereo not given) [TC-A 2317 hydrochloride] | 1 | 1 | ≤ 0.3 | ≤ 0.3 | 1 | 1 | 1 | ≤ 0.3 | 1 | 1 (active)
37 | C=CC(=O)Nc1cccc(Nc2nc(Nc3ccc(OCCOC)cc3)ncc2F)c1 | 3 | 3 | 3 | 9 | 3 | 3 | 3 | 9 | 3 | 1 (active)
38 | CO[C@@H]1[C@H](N(C)C(=O)c2ccccc2)C[C@H]2O[C@]1(C)n1c3ccccc3c3c4c(c5c6ccccc6n2c5c31)C(=O)NC4 | ≤ 0.3 | ≤ 0.3 | ≤ 0.3 | ≤ 0.3 | ≤ 0.3 | ≤ 0.3 | 1 | ≤ 0.3 | ≤ 0.3 | 1 (active)
